# Data as given in the supplement of paper PMC10105736.
# A number with no mark means an inactive call.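 The calls were made as follows: active = MAPPIT score above the 99th percentile of random reference set scores in the same batch; inactive = at or below it.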
# B1: Arc1 (protein)
# chain: MAQLTQMTNEQLRELIEAVRAAAVGAAGSAAAAGGADASRGKGNFSACTHSFGGTRDHDVVEEFIGNIETYKDVEGISDENALKGISLLFYGMASTWWQGVRKEATTWKEAIALIREHFSPTKPAYQIYMEFFQNKQDDHDPIDTFVIQKRALLAQLPSGRHDEETELDLLFGLLNIKYRKHISRHSVHTFKDLLEQGRIIEHNNQEDEEQLATAKNTRGSKRTTRCTYCSFRGHTFDNCRKRQKDRQEEQHEE
# B2: CG16894 (protein)
# chain: MWYSTVRNPSIALIKQGYHILAEYNLVKEELKNIYAIPSYACGLHWFGVIFVHSGIYAGSVFRFSILLPENFPADISLPTVVFSTEVLHPHICPQNKTLDLAHFLNEWRKDEHHIWHVLRYIQAIFADPEGSICTGQSSSGDLVIMDEVRNMNALNMLAKSRPEYIKRVQEQAILSRNLIYDRPPTEDPHYIIVEPYCAERHLKFMDQLKSPCWKEATSMDCSQPSEYLGHIDSSRQLDEEEANQVEKLHRGRIPEHQREESEVSL
# B3: Ntmt (protein)
# chain: MTTTLEEQLSDKLQMMDETTDKVQGSSKQKDDSSIAASSDAKTASPSSSDSSTKVAAPESEFYNKAQKYWSEVPATVNGMLGGLGYISAIDIQGSNVFLREIRVPGNRLALDCGAGIGRVTRNLLIPRFSCVDLVEQDPAFADKAREYCTSEDGSRGKVGQIYNVGLQKFTPTQQYDLVWTQWVLGHLTDRDLVSFFRRIKQGLAPGAFLCLKENVSSSKKTVEDRNDSSVTRPLDSYEHFLKEAGFRIVRKVKQQNFPKGLFPVYMIACKPVSKE
# B4: Ald1 (protein)
# chain: MTTYFNYPSKELQDELREIAQKIVAPGKGILAADESGPTMGKRLQDIGVENTEDNRRAYRQLLFSTDPKLAENISGVILFHETLYQKADDGTPFAEILKKKGIILGIKVDKGVVPLFGSEDEVTTQGLDDLAARCAQYKKDGCDFAKWRCVLKIGKNTPSYQSILENANVLARYASICQSQRIVPIVEPEVLPDGDHDLDRAQKVTETVLAAVYKALSDHHVYLEGTLLKPNMVTAGQSAKKNTPEEIALATVQALRRTVPAAVTGVTFLSGGQSEEEATVNLSAINNVPLIRPWALTFSYGRALQASVLRAWAGKKENIAAGQNELLKRAKANGDAAQGKYVAGSAGAGSGSLFVANHAY
# B5: Atg5 (protein)
# chain: MAHDREVLRMIWEGQIGICFQADRDEIVGIKPEPFYLMISRLSYLPLVTDKVRKYFSRYISAEHQDGAVWFDFNGTPLRLHYPIGVLYDLLHPEEDSTPWCLTIHFSKFPEDMLVKLNSKELLESHYMSCLKEADVLKHRGLVISAMQKKDHNQLWLGLVNEKFDQFWAVNRRLMEPYGDLESFKNIPLRIYTDDDFTYTQKLISPISVGGQKKSLADLMAELSTPVRRAVGCRTHGIDLHEETQLQWMSEHLSYPDNFLHLSVDYKDV
# What was measured:
# Experiment in all cases: MAPPIT interaction score (arbitrary units); higher = stronger binary interaction signal, active = hit call of the paper
# Arc1 = details: MAPPIT configuration: N-N
# Experimental: (§1)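 MAPPIT in HEK293T cells: Drosophila bait and prey ORFs (from the FlyBi ORF collection) were co-transfected in quadruplicate, with two wells stimulated by erythropoietin. Interaction-dependent JAK-STAT activation was read out with a STAT-responsive firefly luciferase reporter. Positive calls use the 99th percentile of random reference set (RRS) scores within each batch […]. Batches Dvs01 and Dvs02 used the N-N configuration and Dvs04 the N-C configuration. Pairs come from FlyBi screens, CuraGen, DPiM, Finley Y2H, Lit-BM-16, Lit-BS-16 and RRS.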
# CG34382 = details: MAPPIT configuration: N-N; pair source set: Curagen_high_conf
# Experimental: as §1
# CG8441 = details: MAPPIT configuration: N-N; pair source set: Lit-BS-16
# Experimental: as §1
# Pbgd = details: MAPPIT configuration: N-N; pair source set: DPIM
# Experimental: as §1
# ArfGAP3 = details: MAPPIT configuration: N-N; pair source set: Curagen_high_conf
# Experimental: as §1
# Art8 = details: MAPPIT configuration: N-N; pair source set: Curagen_high_conf
# Experimental: as §1
# Ald1 = details: pair source set: Lit-BM-16
# Experimental: as §1
# Atg16 = details: MAPPIT configuration: N-C; pair source set: Lit-BM-16
# Experimental: as §1
# 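Also: HEK293T cells with Epo stimulation, STAT-responsive firefly luciferase reporter, fold induction versus unstimulated cells divided by the larger fold induction of two negative controls lacking either bait or prey.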
binder,measurement,setting,value
B1,MAPPIT interaction score,Arc1; pair source set: screen_1,4.55 (active)
same,MAPPIT interaction score,Arc1; pair source set: screen_2,3.68 (active)
same,MAPPIT interaction score,CG34382,0.00338
same,MAPPIT interaction score,CG8441,-0.34
same,MAPPIT interaction score,Pbgd,0.22
B2,MAPPIT interaction score,ArfGAP3,0.483
B3,MAPPIT interaction score,Art8,3.74 (active)
B4,MAPPIT interaction score,Ald1; MAPPIT configuration: N-C,1.2
same,MAPPIT interaction score,Ald1; MAPPIT configuration: N-N,4.7 (active)
B5,MAPPIT interaction score,Atg16,2.6
